Test in all cases: NCI-60 one-dose screen, 48 h (100 = growth as untreated, 0 = no growth, -100 = all killed)
Holding throughout (details): 10 µM unless noted

Assay [1] relates to T-47D breast.
Assay [2] concerns BT-549 breast.
Assay [3] has as its system MDA-MB-435 melanoma.
Assay [4] deals with SW-620 colon.
In assay [5] the test system is MCF7 breast.
In assay [6] the test system is HCT-116 colon.
Assay [7] deals with HCC-2998 colon.
The test system of assay [8] is KM12 colon.

In PubChem BioAssay (NCI) one finds growth data, which are given here for 32 molecules.

This is part of a sample that, as a whole, favours compounds with a hit. Of some 83,000 tested, about 20% had one in any assay.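 The endpoint reported here, percent growth, reads 100 for growth as untreated, 0 for no net growth and -100 for all cells dead.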 Unmarked numbers belong to inactive results. Activity calls are given as the source filed them. The calls were made as follows: active = growth percent below 10; inactive = the rest.

In the case of `O=C1c2ccccc2C2N1CCC1CCc3ccccc3N12` (centres undefined), the growth in assay [1] is 107%; in assay [2], 88.1%; in assay [3], 110%; in assay [4] it was 102%; in assay [5] it was 96.4%; in assay [6] it was 93.7%. In addition, in assay [7], the growth is 110%.
On to `CC(C)(C)NC(=O)C(OC(=O)C1CCc2cc(F)ccc2O1)c1ccccc1Cl` (centres undefined), for which the growth in assay [1] is 86.8%; in assay [2], 107%; in assay [3], 106%; in assay [4] it was 99.7%; in assay [5] it was 97.8%; in assay [6] it was 93.9%. In addition, the growth in assay [7] is 102%.
For the molecule `CN1CCN(Cc2ccc(NC(=O)c3cnc(F)c(C#Cc4cnc(N)c5ncccc45)c3)cc2C(F)(F)F)CC1`, the growth in assay [1] was 30.3%; in assay [2], 41.9%; in assay [3] it was 10.2%; in assay [4], 8.66% (active); in assay [5], 42.6%; in assay [6] it was 7.2% (active). The growth in assay [7] is 40.7%; in assay [8], 11.2%.
In the case of `O=c1c2sc3ncc(Cl)cc3c2nnn1-c1cccc(Cl)c1`, the growth in assay [1] is 74.7%; in assay [2] it was 85.4%; in assay [3] it was 66.9%; in assay [4] it was 80.5%; in assay [5], 82.5%; in assay [6], 31.3%. The growth in assay [7] was 125%; in assay [8], 87.4%.
Turning to `CCOC(=O)C(=CNc1ccccc1Cl)C(=O)OCC`, the growth in assay [1] is 95%; in assay [2], 106%; in assay [3], 76.9%; in assay [4] it was 98.4%; in assay [5], 93.8%; in assay [6], 97.9%. In addition, the growth in assay [7] is 102%; in assay [8] it was 105%.
With `CC1=NC(c2ccc(Cl)cc2)C2=C(N1)/C(=C/c1ccc(Cl)cc1)CCC2` (centres undefined), the growth in assay [1] was 82.5%; in assay [2], 66%; in assay [3], 22.4%; in assay [4], 82.1%; in assay [5], 31.3%; in assay [6] it was -39.9% (active). The growth in assay [7] was 41.5%; in assay [8], 38%.
As for `C1=C\CCCCN2CC[C@H]3[C@H](CCCC/C=C\CCCN4C[C@@H](CCCCC/1)C[C@@H]3C4)C2`, the growth was 71.4% in assay [1]; 89.5% in assay [2]; -70.3% (active) in assay [3]; 79.8% in assay [4]; 22.7% in assay [5]; 43.6% in assay [6]. Besides, the growth in assay [7] is 22.1%; in assay [8], 58.1%.
`Cc1c(-c2ccc(-c3ccccc3F)cc2)nc2ccc(F)cc2c1C(=O)O`: the growth in assay [1] was 59.2%; in assay [2], 45.5%; in assay [3], 34.9%; in assay [4] it was 38.9%; in assay [5], 28.4%; in assay [6], 21%. Moreover, the growth in assay [7] was 37.7%; in assay [8], 35.2%.
`Cc1cc(C)c([O-])c(CN(C)CCN(C)Cc2cc(C)cc(C)c2[O-])c1.O=C([O-])c1cccc(C(=O)[O-])n1.[Ti+4]`: the growth in assay [1] was 28.4%; in assay [2], -0.731% (active); in assay [3] it was 6.53% (active); in assay [4] it was -19.7% (active); in assay [5] it was 17.1%; in assay [6] it was 4.86% (active). Moreover, the growth in assay [7] is 5.25% (active); in assay [8], 11%.
On to `NS(=O)(=O)c1ccc(N2N=C(c3cccs3)CC2c2ccccc2O)cc1` (centres undefined), for which the growth was 46.1% in assay [1]; -15.4% (active) in assay [2]; -41.1% (active) in assay [3]; 19.3% in assay [4]; 4.97% (active) in assay [5]; 3.06% (active) in assay [6]. The growth in assay [7] was -8.11% (active); in assay [8] it was -15.8% (active).
Consider `COc1ccc2[nH]c(C(=O)OCc3ccc4c(Br)cc(Br)c(O)c4n3)cc2c1`, for which the growth in assay [1] is -51.9% (active); in assay [2] it was -88.2% (active); in assay [3] it was -72.4% (active); in assay [4] it was -72.8% (active); in assay [5] it was -36.8% (active); in assay [6], -74.8% (active). For the same molecule, the figures for the growth in assay [7] and in assay [8] were -77.7% (active) and -48.6% (active), respectively.
Consider `C=C1NC(=O)C(C(C)CC)NC(=O)C2CSCC(NC(=O)CCC(=O)O)C(=O)NC(Cc3ccccc3)C(=O)NC(C)C(=O)NC(CC(C)CC)C(=O)NC(C(=O)NC(Cc3ccccc3)C(=O)N3CCCC3C(=O)N2)C(C)OC(=O)C(CO)NC(=O)C(C(O)COC)N(C)C(=O)C(C(C)C)NC(=O)C(CC(C)CC)NC1=O` (centres undefined), for which the growth is 60.2% [6 µM] in assay [1]; 7.87% [6 µM] (active) in assay [2]; -34.8% [6 µM] (active) in assay [3]; 21.2% [6 µM] in assay [4]; 16.9% [6 µM] in assay [5]; 6.69% [6 µM] (active) in assay [6]. For the same molecule, the growth in assay [7] was 12.3% [6 µM]; in assay [8], 2.09% [6 µM] (active).
In the case of `OC(c1cc2c(Cl)cc(Cl)cc2c2cc(C(F)(F)F)ccc12)C1CCCCN1` (centres undefined), the growth was -78.5% (active) in assay [1]; 50.4% in assay [2]; -65.5% (active) in assay [3]; -74.4% (active) in assay [4]; -75.7% (active) in assay [5]; -85.9% (active) in assay [6]. Further, the growth was -73.5% (active) in assay [7] and -84.6% (active) in assay [8].
For `CCN(C(=O)Nc1cccc2ccccc12)c1ccccc1`, the growth in assay [1] was 88.1%; in assay [2], 108%; in assay [3] it was 105%; in assay [4], 107%; in assay [5], 97.8%; in assay [6], 106%. Besides, the growth in assay [7] is 103%; in assay [8], 108%.
`CCCc1n(Cc2ccc3ccccc3n2)cc[n+]1Cc1ccc2ccccc2c1`: the growth in assay [1] was -2.95% (active); in assay [2], -3.95% (active); in assay [3], -6.36% (active); in assay [4] it was 15%; in assay [5], 2.91% (active); in assay [6], 1.31% (active). Moreover, the figures for the growth in assay [7] and in assay [8] were 12.5% and -4.46% (active), respectively.
On to `Cc1ccccc1CNc1ncnc2[nH]ncc12`, for which the growth in assay [1] is 96.9%; in assay [2], 105%; in assay [3], 90.3%; in assay [4], 114%; in assay [5], 104%; in assay [6], 100%. Besides, the growth was 105% in assay [7] and 112% in assay [8].
In the case of `CCOC(C)(c1ccc(Cl)cc1)C1CCNCC1` (centres undefined), the growth in assay [1] is 91.7%; in assay [2], 99.5%; in assay [3], 109%; in assay [4], 79%; in assay [5], 94.8%; in assay [6] it was 97.8%. For the same molecule, the results for the growth in assay [7] and in assay [8] were 89.4% and 98.2%, respectively.
As for `COc1ccc(OC)c(Nc2nc(-c3c(C)nc4sccn34)cs2)c1`, the growth in assay [1] was 26.3%; in assay [2], 84.8%; in assay [3], 66.1%; in assay [4] it was 84.2%; in assay [5], 39.1%; in assay [6], 84.6%. The growth in assay [7] was 91.3%; in assay [8], 69.2%.
Take `COCCCNCC(=O)Nc1c(C)cccc1C`: the growth was 103% in assay [1]; 104% in assay [2]; 112% in assay [3]; 114% in assay [4]; 114% in assay [5]; 110% in assay [6]. The growth is 122% in assay [7] and 109% in assay [8].
On to `CC(C)=CCC[C@H](C)c1ccc(C)c2c1OCN(CCO)C2`, for which the growth in assay [1] is 70%; in assay [2], 95.8%; in assay [3], 101%; in assay [4], 100%; in assay [5], 83.9%; in assay [6], 71.8%. The growth in assay [7] is 84.4%; in assay [8], 103%.
Turning to `c1ccc(C(CC2=NCCCN2)c2ccccc2)cc1`, the growth in assay [1] was 101%; in assay [2] it was 95.1%; in assay [3], 94%; in assay [4], 100%; in assay [5], 94.1%; in assay [6], 97.3%. Further, the results for the growth in assay [7] and in assay [8] were 102% and 99.7%, respectively.
As for `CC(CN1CCN(C)CC1)CN1c2ccccc2Sc2ccc(C(F)(F)F)cc21` (centres undefined), the growth in assay [1] was 63.4%; in assay [2], 61.4%; in assay [3] it was 27.3%; in assay [4] it was 22.6%; in assay [5] it was 46.4%; in assay [6] it was 21.6%. Also, the growth in assay [7] was -16.7% (active); in assay [8], 31.2%.
As for `Clc1ccc(-c2nc(Br)cn3ccnc23)cc1`, the growth in assay [1] was 54.4%; in assay [2], 84.1%; in assay [3], 111%; in assay [4], 91.5%; in assay [5], 64.1%; in assay [6], 77.8%. Besides, the growth in assay [7] was 104%; in assay [8], 86.6%.
Take `Nc1c(C(=O)Nc2cccc(Cl)c2)sc2ncc(Br)cc12`: the growth was 62.6% in assay [1]; 68.2% in assay [2]; 71.9% in assay [3]; 61.3% in assay [4]; 84.2% in assay [5]; 23% in assay [6]. For the same molecule, the growth in assay [7] is 99.7%; in assay [8] it was 63.8%.
For the molecule `CC1=NN(c2cccc(S(N)(=O)=O)c2)C(=O)C1`, the growth was 84.2% in assay [1]; 109% in assay [2]; 94.6% in assay [3]; 94.8% in assay [4]; 90.4% in assay [5]; 104% in assay [6]. In addition, the results for the growth in assay [7] and in assay [8] were 96.1% and 107%, respectively.
On to `c1ccc(-c2[nH]c3ccccc3c2-c2ccccc2)cc1`, for which the growth is 66.1% in assay [1]; 110% in assay [2]; 84.6% in assay [3]; 88.3% in assay [4]; 94.9% in assay [5]; 81.2% in assay [6]. Moreover, the growth in assay [7] is 114%; in assay [8] it was 92.4%.
As for `O=C(CSc1ccc(Cl)cc1)Nc1ccc(-c2nc3ccccc3s2)c(Cl)c1`, the growth in assay [1] was 34.4%; in assay [2], 95.2%; in assay [3], 77.9%; in assay [4] it was 65.9%; in assay [5] it was 47.7%; in assay [6], 19.7%. The results for the growth in assay [7] and in assay [8] were 81.1% and 23%, respectively.
Regarding `CCN(C)CCCOc1ccc(/C(=C(\C)Cc2cccc(OC)c2)c2ccc(OC(C)=O)cc2)cc1`, the growth in assay [1] was 75.6%; in assay [2], 92.3%; in assay [3], 97.1%; in assay [4], 106%; in assay [5], 51.4%; in assay [6], 99.7%. In addition, the figures for the growth in assay [7] and in assay [8] were 101% and 106%, respectively.
As for `Cc1cc(C)c2c(n1)sc1c(Nc3ccc(O)cc3)ncnc12`, the growth in assay [1] is 39.6%; in assay [2], 50.6%; in assay [3], 36.6%; in assay [4], 45.6%; in assay [5] it was 20.3%; in assay [6], 29.2%. In addition, the values for the growth in assay [7] and in assay [8] were 63.3% and 50.3%, respectively.
`C=CCn1c(SCC(=O)Nc2ccc(C(=O)/C=C/c3ccc(Cl)cc3)cc2)nnc1-c1ccc(Cl)cc1`: the growth was 76% in assay [1]; 82.5% in assay [2]; 96.7% in assay [3]; 97.9% in assay [4]; 43.2% in assay [5]; -17.8% (active) in assay [6]. The growth in assay [7] was 90.4%; in assay [8], 94.2%.
Regarding `Cc1ccc(CSCc2ccc(C(=O)NC3CC3)o2)cc1`, the growth is 48.4% in assay [1]; 97.9% in assay [2]; 77.7% in assay [3]; 66.2% in assay [4]; 25% in assay [5]; 81.1% in assay [6]. The growth in assay [7] was 31.6%; in assay [8], 46.4%.
As for `COc1ccccc1NC(=O)OCC12COCN1COC2`, the growth in assay [1] was 102%; in assay [2], 117%; in assay [3] it was 102%; in assay [4] it was 101%; in assay [5], 92.4%; in assay [6], 113%. Moreover, the values for the growth in assay [7] and in assay [8] were 116% and 107%, respectively.
